aSyn UTR act: Activators working through SNCA 5'UTR binding (MLPCN). alpha-synuclein 5'UTR reporter, activators screen. activity score, % (tested at 7.5 µM), hits read low. actives 7.1% (n = 300,000). AID 1814; in the data active means activity score below about -60%
Numbers without * were called inactive. These entries were drawn from the full list.

Screening c1ccc2c3c([nH]c2c1)-c1[nH]ncc1CC3 returned aSyn UTR act -117*.
Screening CN(C)CCN(C(=O)c1ccc2ccccc2c1)c1nc2cc3c(cc2s1)OCCO3 returned aSyn UTR act -74*.
Screening COc1cc(C(=O)Oc2ccccc2/C=N/NC(=O)c2ccc(C)c(Cl)c2)cc(OC)c1OC returned aSyn UTR act 84.
Cc1cc(C(=O)CS(=O)(=O)c2ccc(F)cc2)cc(C)c1O was read as aSyn UTR act -80*.
For COc1ccccc1C(=O)CSc1ccccn1 the results were aSyn UTR act -95*.
`CCC(=O)Nc1ccccc1C(=O)C(=O)Nc1ccccc1` gave aSyn UTR act -70*.
CCNC(=S)Nc1ccc(N2CCCCC2)cc1 was read as aSyn UTR act -159*.
For O=C(CSc1nnc(SCc2cccc3ccccc23)s1)N/N=C/c1c[nH]c2ccccc12 the results were aSyn UTR act -78*.
For Cc1ccnc2nc(C(=O)Nc3cc(Cl)ccc3N3CCOCC3)nn12 the results were aSyn UTR act -77*.
Screening O=C1c2ccccc2C(=O)N1CCOc1ccccc1Br returned aSyn UTR act -71*.
For CN(C(=O)c1cc2sccc2n1C)C1CCCCC1 the results were aSyn UTR act -110*.
`CCOc1ccc(Nc2n[nH]c(=S)s2)cc1` gave aSyn UTR act -112*.
COc1ccc(C(=O)Nc2ccc(OC)c(OC)c2)cc1 was read as aSyn UTR act -98*.
Screening O=C(Nc1ccc(N2CCOCC2)c(Cl)c1)c1cc(F)c(F)cc1Cl returned aSyn UTR act -64*.
`COc1cc2c(cc1OC)C(c1cccs1)N(C(=S)NC(C)C)CC2` (centres undefined) gave aSyn UTR act -74*.
`Cc1ccc2[nH]c3c(c2c1)CC/C(=C/c1ccccc1)C3=O` gave aSyn UTR act -194*.
For CC(C)(C)C(=O)Nc1nc2cc3c(cc2s1)OCO3 the results were aSyn UTR act -144*.
CC(C)(C)NCC(=O)N/N=C/c1ccc(OCc2ccccc2)cc1 was read as aSyn UTR act -72*.
For O=[N+]([O-])c1cc(-c2ccc(/C=N/c3nc4ccccn4c3-c3ccco3)o2)ccc1Cl the results were aSyn UTR act -74*.
Cc1cc(N/N=C/c2ccc(O)cc2O)nc(-c2ccccc2O)n1 was read as aSyn UTR act 75.
Screening COc1ccc(OC)c(C(=O)Cn2nnc(-c3ccc(N4CCOCC4)cc3)n2)c1 returned aSyn UTR act -135*.
`O=C(Nc1ccc(F)cc1)c1csc(Cc2ccccc2)n1` gave aSyn UTR act -110*.
Clc1cccc(-c2nc(-c3ccccn3)no2)c1 was read as aSyn UTR act 93.
CS(=O)(=O)c1cccc(C(=O)Nc2ccc3c(c2)OCCCO3)c1 was read as aSyn UTR act -101*.
COc1ccc(-c2csc(NC(=O)COC(=O)c3ccco3)n2)cc1 was read as aSyn UTR act -140*.
For COc1ccc2c(C)nc(Nc3nc(-c4ccccc4)cc(=O)[nH]3)nc2c1 the results were aSyn UTR act -635*.
`O=c1[nH]c(Nc2ccccn2)cc2ccccc12` gave aSyn UTR act -112*.
For O=[N+]([O-])c1ccccc1N/N=C/c1cccc(O)c1O the results were aSyn UTR act -104*.
Screening CC(C)CNC(=O)c1coc(=O)c(Br)c1 returned aSyn UTR act -87*.
Cn1cccc1/C=C1\SC(=O)N(c2ccc(O)cc2)C1=O was read as aSyn UTR act -144*.
Screening Cc1ccn2cc(C(=O)Nc3ccccc3N3CCOCC3)nc2c1 returned aSyn UTR act -90*.
Screening CCNC(=S)NNC(=O)c1cc(-c2cccc(OCC)c2)nc2ccccc12 returned aSyn UTR act -89*.
For CC(=O)c1cccc(Nc2ccc(-c3ccccc3F)nn2)c1 the results were aSyn UTR act -155*.
Cc1ccc(NC(=O)c2ccc(OC(=O)COc3ccc(Cl)cc3C)cc2)cc1 was read as aSyn UTR act -79*.
For COc1cccc(-c2cc(C(=O)Nc3ccccc3SC)no2)c1 the results were aSyn UTR act -141*.
For O=[N+]([O-])c1cccc(/C=N/N2CCN(Cc3ccccc3)CC2)c1 the results were aSyn UTR act -115*.
`CCn1c(C)nc2cc(C(=O)N/N=C(\C)c3ccc(OC)cc3O)ccc21` gave aSyn UTR act 84.
Screening O=C(Nc1ccc2nc3n(c(=O)c2c1)CCCC3)c1cccc([N+](=O)[O-])c1 returned aSyn UTR act -103*.
For Cc1ccc(C(=O)CCC(=O)Nc2ccccc2F)cc1 the results were aSyn UTR act -98*.
Screening CN(c1ccc(O)cc1)c1nc(O)c(C2=c3ccccc3=NC2=O)s1 returned aSyn UTR act -155*.
`COc1cccc2cc(C(=O)NCc3ccccn3)c(=O)oc12` gave aSyn UTR act -164*.
Screening Cc1cc(/C=C2/C(=O)NN(c3ccccc3)C2=O)c(C)n1-c1cccc(O)c1 returned aSyn UTR act -74*.
`OCc1ccccc1OCCCOc1cccc2cccnc12` gave aSyn UTR act -83*.

Compound activity: PubChem BioAssay, Broad Institute
